Hits are enriched below; roughly 3.8% of the tested compounds scored in any of these assays.
Gli-Sufu antag: blocks Gli-Sufu signaling in a luciferase reporter. Sufu-KO-LIGHT fibroblasts, Gli luciferase reporter luminescence. inhibition, % at 5 µM. hit rate 0.74% among 340,000;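 active = inhibition above about 55%, limit read from the data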;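 note: 0% = DMSO-treated cells and 100% = wells with medium but no cells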
Jurkat NFkB inh: lowers PMA/ionomycin-induced NF-kB signal in Jurkat cells. PMA/ionomycin-induced NF-kB luciferase reporter, luminescence. inhibition, % at 4 µM. hit rate 0.53% among 330,000; in the data active = inhibition above about 50%
Shn3 inh set2: reduces Shn3 3'UTR luciferase signal in osteoblasts | hit rate 0.52% among 360,000 | Clone20 osteoblast Shn3 3'UTR firefly luciferase, 24 h | AID 588674 | inhibition, % at 12.5 µM;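 active = mean inhibition of at least 75% with every replicate also reaching 75%; inconclusive = mean inhibition at least 75% but some replicate below; inactive = mean inhibition below 75%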;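 note: 0% = median of neutral control wells and 100% = pilot-screen positive control compound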
697 NFkB inh: lowers PMA/ionomycin-induced NF-kB signal in 697 B cells | AID 435022 | hit rate 0.33% among 330,000 | 697 B-cell NF-kB luciferase reporter, 16 h | inhibition, % at 4 µM; in the data active = inhibition above about 35%
Mdm2-MdmX inh: disrupts the human Mdm2-MdmX interaction. O15151+Q00987. AID 485346. inhibition, % at 8 µM. hit rate 3% among 330,000. SaOS-2 split-luciferase Mdm2/MdmX complementation, luminescence;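 active = inhibition of at least 50% at 8 µM in the primary screen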
Target sequence (O15151 whole entry, looked up): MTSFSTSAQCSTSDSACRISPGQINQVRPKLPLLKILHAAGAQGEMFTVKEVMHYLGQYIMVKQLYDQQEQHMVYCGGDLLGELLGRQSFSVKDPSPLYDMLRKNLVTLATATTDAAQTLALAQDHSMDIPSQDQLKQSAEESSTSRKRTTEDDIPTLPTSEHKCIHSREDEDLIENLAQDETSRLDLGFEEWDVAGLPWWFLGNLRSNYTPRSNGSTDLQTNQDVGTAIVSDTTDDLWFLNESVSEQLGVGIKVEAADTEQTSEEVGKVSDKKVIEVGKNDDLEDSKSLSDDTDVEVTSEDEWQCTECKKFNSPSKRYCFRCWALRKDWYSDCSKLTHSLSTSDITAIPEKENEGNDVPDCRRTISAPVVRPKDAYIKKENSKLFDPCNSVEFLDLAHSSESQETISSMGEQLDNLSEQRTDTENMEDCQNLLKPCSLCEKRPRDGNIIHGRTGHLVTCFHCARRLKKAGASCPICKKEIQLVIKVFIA
Target sequence (Q00987 whole entry, looked up): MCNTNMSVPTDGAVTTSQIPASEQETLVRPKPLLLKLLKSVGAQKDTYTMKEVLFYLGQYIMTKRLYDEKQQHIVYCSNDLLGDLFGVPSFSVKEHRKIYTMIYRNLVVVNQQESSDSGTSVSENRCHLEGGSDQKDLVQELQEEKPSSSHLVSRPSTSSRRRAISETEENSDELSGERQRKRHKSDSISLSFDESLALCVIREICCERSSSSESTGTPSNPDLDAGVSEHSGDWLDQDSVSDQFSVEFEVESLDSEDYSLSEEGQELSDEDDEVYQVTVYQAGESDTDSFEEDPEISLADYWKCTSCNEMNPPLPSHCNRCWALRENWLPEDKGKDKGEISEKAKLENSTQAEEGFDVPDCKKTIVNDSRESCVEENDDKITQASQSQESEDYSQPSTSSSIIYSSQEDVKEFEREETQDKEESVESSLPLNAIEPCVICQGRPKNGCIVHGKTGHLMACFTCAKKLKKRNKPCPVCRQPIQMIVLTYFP
Mdm2-MdmX conf: human Mdm2/MdmX binding inhibition, confirmed. shares compounds with Mdm2-MdmX inh. luminescent assay. inhibition, % at 8 µM. hit rate 55% among 10,000. AID 489028; in the data active = inhibition above about 40%
Full FLuc ctr: counter-screen for Mdm2/MdmX inhibitors: full-length luciferase; shares compounds with Mdm2-MdmX inh; AID 504607; hit rate 77% among 6,200; inhibition, % at 8 µM; SaOS-2 full-length luciferase counterscreen, luminescence;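 active = mean inhibition at 8 µM reaching about 37%, which flags the compound as non-specific, limit read from the data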;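 note: p53-null SaOS-2 cells with luciferase driven by a doxycycline-inducible promoter; compound on cells about two nights before reading with doxycycline added after day one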
Starred values were filed as active, the others as inactive; ? = inconclusive; nt = no result shown.

SMILES	Gli-Sufu antag	Jurkat NFkB inh	Shn3 inh set2	697 NFkB inh	Mdm2-MdmX inh	Mdm2-MdmX conf	Full FLuc ctr
O=C1C(=O)c2ccccc2-c2ccccc21	22	34	117*	15	99*	100*	0
Cc1ccc2c(c1)C1CN(C)CCC1N2C(=O)c1cccnc1Cl (stereo not given)	4	6	21	6	12	nt	nt
CN(C)CCSC1c2ccccc2CSc2ccccc21 (stereo not given)	9	-15	2	1	15	nt	nt
COc1cc(/C=C/c2nc3ccccc3c(=O)n2-c2ccc(O)cc2)ccc1O	24	-7	-22	13	77*	46*	95*
COC(=O)C1=C(c2ccc(F)cc2F)C[C@@H]2CC[C@H]1N2C(=O)NCCOc1ccccc1Cl	16	1	3	-4	-6	nt	nt
CC1(C)NC(=S)C(C)(C)N1N=O	6	nt	8	nt	nt	nt	nt
O=c1c2ccccc2nc(/C=C/c2ccccc2O)n1-c1ccccc1O	nt	3	-35	-7	82*	56*	63*
CC(C)CCNC(=O)c1c(N)n(Cc2ccc3c(c2)OCO3)c2nc3ccccc3nc12	0	-7	25	4	24	nt	nt
O=C(Cc1ccccc1)N1CCN(Cc2ccccc2Cl)CC1	8	-8	5	-20	-59	nt	nt
CC(=O)c1ccc(OCC(=O)N2CCCC(N3CCN(c4ccccc4C)CC3)C2)cc1 (stereo not given)	20	2	25	0	33	nt	nt
COC(=O)C1=C(c2ccc(OC)c(OC)c2)C[C@@H]2CC[C@H]1N2C(=O)N1CCCCC1	-8	-2	-16	1	13	nt	nt
COC(=O)C1=C(c2ccc(C(C)=O)cc2)C[C@@H]2CC[C@H]1N2C(=O)N1CCCCC1	7	1	2	-5	10	nt	nt
Cc1ccc2c(c1)C1CN(C)CCC1N2C(=O)c1cn(-c2ccccc2)nc1-c1ccccc1 (stereo not given)	24	4	-8	7	73*	36	76*
N#Cc1c(Br)n(C2OC(CO)C(O)C2O)c2ncnc(N)c12 (stereo not given)	-17	nt	35	nt	nt	nt	nt
CC1Oc2cc3c(-c4c(O)cc(O)c5c(O)c6c(cc45)OC(C)C(C)C6=O)c(O)cc(O)c3c(O)c2C(=O)C1C (stereo not given)	68*	1	88*	-3	89*	73*	22
COC(=O)C1=C(c2ccc(Cl)c(C(F)(F)F)c2)C[C@@H]2CC[C@H]1N2C	9	-2	-19	6	-3	nt	nt
CC(=O)NC(Cc1ccc(N(CCCl)CCCl)cc1)C(=O)NC(C(=O)O)C(C)C (stereo not given)	-4	-17	5	-4	7	nt	nt
O=C1/C(=C\c2ccc(Cl)c(Cl)c2)N2CCC1CC2	11	-6	3	-6	24	nt	nt
O=C1NC(=O)N(Cc2ccccc2)C(=O)/C1=C\C=C\c1ccco1	-2	5	-9	2	66*	13	nt
O=c1c2ccccc2nc(/C=C/c2ccccc2F)n1-c1ccccc1O	-1	7	-8	14	49	nt	nt
Cc1c(C=C2C(=O)N(C)C(=S)N(C)C2=O)c2ccccc2n1CC(=O)NCC1CCCO1 (stereo not given)	1	-18	-16	14	21	nt	nt
CCOC(=O)CC(NC(=O)C(Cc1ccc(N(CCCl)CCCl)cc1)NC(C)=O)C(=O)OCC (stereo not given)	49	7	39	14	81*	57*	15
[O-]c1ccccc1-[n+]1c(-c2ccccc2)cc(-c2ccccc2)cc1-c1ccccc1	16	13	-4	-42	90*	71*	22
COc1ccccc1OCCCn1cc(C(=O)c2ccco2)c2ccccc21	7	-12	-2	-56	16	nt	nt
Cc1ccc2c(c1)C1CN(C)CCC1N2C(=O)CCCN1C(=O)c2cccc3cccc(c23)C1=O (stereo not given)	16	2	15	20	51*	23	nt
SMILES	Gli-Sufu antag	Jurkat NFkB inh	Shn3 inh set2	697 NFkB inh	Mdm2-MdmX inh	Mdm2-MdmX conf	Full FLuc ctr
COC(=O)C1=C(C)NC(C)=C(C(=O)OC)C1c1ccccc1[N+](=O)[O-]	nt	11	-9	-3	97*	53*	28
COC(=O)C1=C(c2cc3ccccc3s2)C[C@@H]2CC[C@H]1N2C(=O)N1CCCCC1	-7	38	58	-16	52*	57*	40*
COc1ccc(Oc2cc(NC(=O)c3nn(C)cc3[N+](=O)[O-])cc([N+](=O)[O-])c2)cc1	-3	9	?	32	76*	96*	46*
Cc1ccc(C(=O)N[C@@H](C)CN2C3=NC[C@@H](Cc4ccccc4)N3C[C@H]2Cc2ccc(O)cc2)cc1Br	-9	7	nt	7	69*	33	nt
COC(=O)C1=C(c2cccc(OC)c2OC)C[C@@H]2CC[C@H]1N2C(=O)NC1CCCCC1	-7	6	7	21	14	nt	nt
CCOC(=O)C1(c2ccccc2)CCN(CCC(=O)Nc2cccc(Br)c2)CC1	37	-13	31	-29	54*	39	77*
Cc1ccc2c(c1)[C@@H]1CN(C)CC[C@@H]1N2C(=O)Nc1cccc(C(F)(F)F)c1	-1	15	-10	23	52*	20	nt
O=C1/C(=C\c2ccccc2)C2OCC=C3CN4CCC56c7ccccc7N1C5C2C3CC46 (stereo not given)	10	19	-21	-12	71*	51*	70*
O=C1NC(=O)N(Cc2ccco2)C(=O)/C1=C/C=C/c1ccco1	0	-3	34	10	22	nt	nt
O=C(c1ccco1)c1cn(Cc2ccc(Cl)cc2)c2ccccc12	-3	23	7	8	51*	34	68*
CC1CCC(C(C)C)C(OC(=O)Cn2c(COc3ccccc3)[n+](C)c3ccccc32)C1 (stereo not given)	34	24	60	-25	98*	96*	54*
Cc1cccc(C#N)c1	-10	10	-37	16	8	nt	nt
c1ccc2c(c1)Sc1ccccc1N2CC1CN2CCC1CC2 (stereo not given)	2	8	6	-29	75*	44*	84*
Cc1ccc(-n2c(/C=C/c3ccccn3)nc3ccccc3c2=O)cc1	10	-6	-19	9	59*	17	nt
C[n+]1c(-c2ccccc2)cc(CCCCc2cc(-c3ccccc3)[n+](C)c(-c3ccccc3)c2)cc1-c1ccccc1	14	16	3	9	64*	32	nt
